Experimental findings from PubChem BioAssay (EPA / NIEHS) are described below.

Assay [1] in a line: CEETOX_H295R_CORTIC: CeeTox H295R High-throughput Steroidogenesis Assay for Corticosterone (CORTIC) (AID 2283437).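 Also: corticosterone secreted into medium quantified by mass spectrometry.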 The following applies: actives raise or lower the signal. Put shortly:
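H295R adrenal cells prestimulated 48 hours with 10 uM forskolin, then exposed 48 hours to chemical in 0.1% DMSO. Corticosterone in medium measured by HPLC-MS/MS after MTBE extraction; MTT viability in the same wells; bidirectional fit versus DMSO.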

Assay [2] is described as follows: CEETOX_H295R_CORTISOL: CeeTox H295R High-throughput Steroidogenesis Assay for Cortisol (AID 2283438).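 Also: cortisol secreted into medium quantified by LC-MS/MS.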 As to conditions: actives raise or lower the signal. The method in brief: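 Forskolin-primed H295R cells (10 uM, 48 h) treated 48 h with test chemical in 0.1% DMSO. Cortisol in medium quantified by MTBE extraction and HPLC-MS/MS; bidirectional fit vs DMSO, MTT viability in same wells.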

Assay [3] in a line: CEETOX_H295R_DOC: CeeTox H295R High-throughput Steroidogenesis Assay for DOC (AID 2283439). The following applies: actives raise or lower the signal. Put shortly:
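H295R cells prestimulated 48 h with 10 uM forskolin, then exposed 48 h to test chemical (0.1% DMSO final). Medium 11-deoxycorticosterone measured by HPLC-MS/MS after MTBE extraction; bidirectional fit vs DMSO, viability checked by MTT in same wells.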

Assay [4] can be described thus: CEETOX_H295R_ESTRADIOL: CeeTox H295R High-throughput Steroidogenesis Assay for Estradiol (AID 2283440).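 Also: estradiol secreted into medium quantified by LC-MS/MS after dansyl derivatisation.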 As to conditions: actives raise or lower the signal. The method in brief: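 H295R, 48 h forskolin (10 uM) prestim → 48 h compound, 0.1% DMSO final. Estradiol in medium: MTBE extraction, dansyl chloride derivatization, LC-MS/MS. Fit bidirectional vs DMSO baseline; MTT viability in same wells.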

Assay [5] can be described thus: CEETOX_H295R_ESTRONE: CeeTox H295R High-throughput Steroidogenesis Assay for Estrone (AID 2283441).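 Also: estrone secreted into medium measured by LC-MS/MS after dansyl derivatization.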 The following applies: actives raise or lower the signal. The method in brief:
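H295R cells prestimulated 48 h with 10 uM forskolin, then exposed 48 h to chemicals in 0.1% DMSO final; estrone in medium extracted with MTBE, dansyl-derivatized, quantified by HPLC-MS/MS; bidirectional fitting versus DMSO, viability by MTT.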

Assay [6] is described as follows: CEETOX_H295R_PROG: CeeTox H295R High-throughput Steroidogenesis Assay for Progesterone (PROG) (AID 2283442). The following applies: actives raise or lower the signal. Put shortly:
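Progesterone read-out: HPLC-MS/MS on MTBE extracts of conditioned medium after 48 h chemical exposure of forskolin-primed (10 uM, 48 h) H295R cells. Gain or loss of signal was fitted relative to DMSO baseline.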

Read-out in assay [7]: Fatty acid synthase (Homo sapiens) (UniProt P49327)
Briefly: LTEA_HepaRG_FASN: Life Technologies and Expression Analysis (LTEA) Assay for Fatty Acid Synthase (FASN) using HepaRG (AID 2283448). As to conditions: mRNA level, 48 h; actives raise or lower the signal. The method in brief: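 Differentiated HepaRG cells in serum-free induction medium exposed 48 h in duplicate to eight half-log concentrations, top 100 uM, 0.5% DMSO. FASN mRNA by qRT-PCR normalised to ACTB, GAPDH, POLR2A; bidirectional fit versus DMSO.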

Read-out in assay [8]: Cyclin D2 (CCND2), CCND2 (gene 894)
The experiment in a line: LTEA_HepaRG_CCND2: Life Technologies and Expression Analysis (LTEA) Assay for Cyclin D2 (CCND2) using HepaRG (AID 2283449).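 Also: CCND2 transcript measured by TaqMan qRT-PCR and normalised to three housekeeping genes.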 The following applies: mRNA level, 48 h; actives raise or lower the signal. The method in brief:
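Chemicals in 0.5% DMSO, eight half-log concentrations from 100 uM top, were applied in duplicate for 48 h to human HepaRG cells in serum-free induction medium. CCND2 mRNA by TaqMan qRT-PCR, normalised to ACTB/GAPDH/POLR2A; bidirectional fit versus DMSO.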

Read-out in assay [9]: Cyclin Dependent Kinase Inhibitor 1A (CDKN1A), CDKN1A (gene 1026)
Briefly: LTEA_HepaRG_CDKN1A: Life Technologies and Expression Analysis (LTEA) Assay for Cyclin Dependent Kinase Inhibitor 1A (CDKN1A) using HepaRG (AID 2283450). As to conditions: mRNA level, 48 h; actives raise or lower the signal. The method in brief:
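HepaRG, 48 h dosing, 8-pt half-log series from 100 uM top, 0.5% DMSO vehicle, duplicates. Readout: TaqMan qRT-PCR of CDKN1A transcript, housekeeping-normalized (ACTB, GAPDH, POLR2A). Up/down curve fit relative to DMSO.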

Read-out in assay [10]: Cyclin D1 (CCND1), CCND1 (gene 595)
Briefly: LTEA_HepaRG_CCND1: Life Technologies and Expression Analysis (LTEA) Assay for Cyclin D1 (CCND1) using HepaRG (AID 2283451). The following applies: mRNA level, 48 h; actives raise or lower the signal. The method in brief:
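qRT-PCR (Fluidigm 96.96 array) read-out of transcript level, housekeeping-normalized (ACTB/GAPDH/POLR2A). HepaRG cells, 48 h chemical exposure, 8-point half-log series from 100 uM, 0.5% DMSO vehicle; gain or loss relative to DMSO baseline.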

Read-out in assay [11]: catalase (CAT), CAT (gene 847)
Briefly: LTEA_HepaRG_CAT: Life Technologies and Expression Analysis (LTEA) Assay for catalase (CAT) using HepaRG (AID 2283452). As to conditions: mRNA level, 48 h; actives raise or lower the signal. Put shortly: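 HepaRG cells in serum-free induction medium, 0.5% DMSO vehicle, exposed 48 h in duplicate over 8 half-log concentrations from 100 uM. CAT mRNA measured by qRT-PCR, normalized to ACTB, GAPDH, POLR2A; bidirectional fit versus DMSO.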

Read-out in assay [12]: flavin-containing dimethylaniline monooxygenases 3 (FMO3), FMO3 (gene 2328)
Briefly: LTEA_HepaRG_FMO3: Life Technologies and Expression Analysis (LTEA) Assay for flavin-containing dimethylaniline monooxygenases 3 (FMO3) using HepaRG (AID 2283453). As to conditions: mRNA level, 48 h; actives raise or lower the signal. Put shortly: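 Differentiated HepaRG cells in serum-free induction medium, exposed 48 h in duplicate to 8 half-log concentrations up to 100 uM in 0.5% DMSO. FMO3 mRNA by qRT-PCR, normalized to ACTB, GAPDH, POLR2A; bidirectional fit vs DMSO.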

Read-out in assay [13]: Cytochrome P450 (CYP1A1), CYP1A1 (gene 1543)
The experiment in a line: LTEA_HepaRG_CYP1A1: Life Technologies and Expression Analysis (LTEA) Assay for Cytochrome P450 (CYP1A1) using HepaRG (AID 2283454). As to conditions: mRNA level, 48 h; actives raise or lower the signal. Put shortly:
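qRT-PCR read-out: CYP1A1 transcript normalized to three housekeeping genes, fitted bidirectionally against 0.5% DMSO vehicle baseline. Human HepaRG cells, 48 h chemical exposure, 8-point half-log series topping at 100 uM.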

Read-out in assay [14]: CFLAR gene, CFLAR (gene 8837)
The experiment in a line: LTEA_HepaRG_CFLAR: Life Technologies and Expression Analysis (LTEA) Assay for CFLAR gene using HepaRG (AID 2283455). As to conditions: mRNA level, 48 h; actives raise or lower the signal. Put shortly:
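Differentiated HepaRG cells in serum-free induction medium were exposed 48 h in duplicate to eight half-log concentrations up to 100 uM in 0.5% DMSO; mRNA measured by TaqMan qRT-PCR, normalized to ACTB, GAPDH, POLR2A; bidirectional fitting versus DMSO.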

Read-out in assay [15]: Forkhead box O1 (FOXO1), FOXO1 (gene 2308)
Briefly: LTEA_HepaRG_FOXO1: Life Technologies and Expression Analysis (LTEA) Assay for Forkhead box O1 (FOXO1) using HepaRG (AID 2283456). The following applies: mRNA level, 48 h; actives raise or lower the signal. Put shortly:
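Differentiated HepaRG cells, in serum-free induction medium with 0.5% DMSO, exposed 48 h in duplicate to 8-point half-log series from 100 uM. FOXO1 mRNA measured by TaqMan qRT-PCR, normalized to ACTB, GAPDH, POLR2A; bidirectional fit versus DMSO.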

Read-out in assay [16]: growth arrest and DNA damage 45 (GADD45A), GADD45A (gene 1647)
The experiment in a line: LTEA_HepaRG_GADD45A: Life Technologies and Expression Analysis (LTEA) Assay for growth arrest and DNA damage 45 (GADD45A) using HepaRG (AID 2283458). As to conditions: mRNA level, 48 h; actives raise or lower the signal. The method in brief:
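Differentiated HepaRG cells exposed 48 h in serum-free induction medium to 8 concentrations, top 100 uM in half-log steps, 0.5% DMSO. GADD45A mRNA quantified by qRT-PCR, normalized to ACTB, GAPDH and POLR2A; bidirectional fit versus DMSO.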

Read-out in assay [17]: Forkhead box O3 (FOXO3), FOXO3 (gene 2309)
The experiment in a line: LTEA_HepaRG_FOXO3: Life Technologies and Expression Analysis (LTEA) Assay for Forkhead box O3 (FOXO3) using HepaRG (AID 2283459). The following applies: mRNA level, 48 h; actives raise or lower the signal. The method in brief: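 Differentiated human HepaRG cells, 48 h post-plating, exposed in duplicate for 48 h in serum-free induction medium; 8-point half-log series from 100 uM in 0.5% DMSO. FOXO3 mRNA by TaqMan qRT-PCR, normalized to ACTB/GAPDH/POLR2A; bidirectional fit versus DMSO.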

Read-out in assay [18]: Tumor necrosis factor receptor superfamily member 6 (Homo sapiens) (UniProt P25445)
The experiment in a line: LTEA_HepaRG_FAS: Life Technologies and Expression Analysis (LTEA) Assay for Fas cell surface death receptor (FAS) using HepaRG (AID 2283447). As to conditions: mRNA level, 48 h; actives raise or lower the signal. Put shortly:
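Differentiated HepaRG cells in serum-free induction medium were exposed 48 h to 8 half-log concentrations up to 100 uM in 0.5% DMSO, in duplicate. FAS mRNA was measured by qRT-PCR normalised to ACTB, GAPDH and POLR2A; bidirectional fit versus DMSO.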

The source made the active and inactive calls. The calls were made as follows: active = hit-call score of the fitted dose curve at least 0.9, where 1 is the maximum; inactive = score below 0.9.

The AC50 is the concentration giving half of the maximal activity seen.

Sequence of Fatty acid synthase (Homo sapiens) (P49327 whole entry, looked up): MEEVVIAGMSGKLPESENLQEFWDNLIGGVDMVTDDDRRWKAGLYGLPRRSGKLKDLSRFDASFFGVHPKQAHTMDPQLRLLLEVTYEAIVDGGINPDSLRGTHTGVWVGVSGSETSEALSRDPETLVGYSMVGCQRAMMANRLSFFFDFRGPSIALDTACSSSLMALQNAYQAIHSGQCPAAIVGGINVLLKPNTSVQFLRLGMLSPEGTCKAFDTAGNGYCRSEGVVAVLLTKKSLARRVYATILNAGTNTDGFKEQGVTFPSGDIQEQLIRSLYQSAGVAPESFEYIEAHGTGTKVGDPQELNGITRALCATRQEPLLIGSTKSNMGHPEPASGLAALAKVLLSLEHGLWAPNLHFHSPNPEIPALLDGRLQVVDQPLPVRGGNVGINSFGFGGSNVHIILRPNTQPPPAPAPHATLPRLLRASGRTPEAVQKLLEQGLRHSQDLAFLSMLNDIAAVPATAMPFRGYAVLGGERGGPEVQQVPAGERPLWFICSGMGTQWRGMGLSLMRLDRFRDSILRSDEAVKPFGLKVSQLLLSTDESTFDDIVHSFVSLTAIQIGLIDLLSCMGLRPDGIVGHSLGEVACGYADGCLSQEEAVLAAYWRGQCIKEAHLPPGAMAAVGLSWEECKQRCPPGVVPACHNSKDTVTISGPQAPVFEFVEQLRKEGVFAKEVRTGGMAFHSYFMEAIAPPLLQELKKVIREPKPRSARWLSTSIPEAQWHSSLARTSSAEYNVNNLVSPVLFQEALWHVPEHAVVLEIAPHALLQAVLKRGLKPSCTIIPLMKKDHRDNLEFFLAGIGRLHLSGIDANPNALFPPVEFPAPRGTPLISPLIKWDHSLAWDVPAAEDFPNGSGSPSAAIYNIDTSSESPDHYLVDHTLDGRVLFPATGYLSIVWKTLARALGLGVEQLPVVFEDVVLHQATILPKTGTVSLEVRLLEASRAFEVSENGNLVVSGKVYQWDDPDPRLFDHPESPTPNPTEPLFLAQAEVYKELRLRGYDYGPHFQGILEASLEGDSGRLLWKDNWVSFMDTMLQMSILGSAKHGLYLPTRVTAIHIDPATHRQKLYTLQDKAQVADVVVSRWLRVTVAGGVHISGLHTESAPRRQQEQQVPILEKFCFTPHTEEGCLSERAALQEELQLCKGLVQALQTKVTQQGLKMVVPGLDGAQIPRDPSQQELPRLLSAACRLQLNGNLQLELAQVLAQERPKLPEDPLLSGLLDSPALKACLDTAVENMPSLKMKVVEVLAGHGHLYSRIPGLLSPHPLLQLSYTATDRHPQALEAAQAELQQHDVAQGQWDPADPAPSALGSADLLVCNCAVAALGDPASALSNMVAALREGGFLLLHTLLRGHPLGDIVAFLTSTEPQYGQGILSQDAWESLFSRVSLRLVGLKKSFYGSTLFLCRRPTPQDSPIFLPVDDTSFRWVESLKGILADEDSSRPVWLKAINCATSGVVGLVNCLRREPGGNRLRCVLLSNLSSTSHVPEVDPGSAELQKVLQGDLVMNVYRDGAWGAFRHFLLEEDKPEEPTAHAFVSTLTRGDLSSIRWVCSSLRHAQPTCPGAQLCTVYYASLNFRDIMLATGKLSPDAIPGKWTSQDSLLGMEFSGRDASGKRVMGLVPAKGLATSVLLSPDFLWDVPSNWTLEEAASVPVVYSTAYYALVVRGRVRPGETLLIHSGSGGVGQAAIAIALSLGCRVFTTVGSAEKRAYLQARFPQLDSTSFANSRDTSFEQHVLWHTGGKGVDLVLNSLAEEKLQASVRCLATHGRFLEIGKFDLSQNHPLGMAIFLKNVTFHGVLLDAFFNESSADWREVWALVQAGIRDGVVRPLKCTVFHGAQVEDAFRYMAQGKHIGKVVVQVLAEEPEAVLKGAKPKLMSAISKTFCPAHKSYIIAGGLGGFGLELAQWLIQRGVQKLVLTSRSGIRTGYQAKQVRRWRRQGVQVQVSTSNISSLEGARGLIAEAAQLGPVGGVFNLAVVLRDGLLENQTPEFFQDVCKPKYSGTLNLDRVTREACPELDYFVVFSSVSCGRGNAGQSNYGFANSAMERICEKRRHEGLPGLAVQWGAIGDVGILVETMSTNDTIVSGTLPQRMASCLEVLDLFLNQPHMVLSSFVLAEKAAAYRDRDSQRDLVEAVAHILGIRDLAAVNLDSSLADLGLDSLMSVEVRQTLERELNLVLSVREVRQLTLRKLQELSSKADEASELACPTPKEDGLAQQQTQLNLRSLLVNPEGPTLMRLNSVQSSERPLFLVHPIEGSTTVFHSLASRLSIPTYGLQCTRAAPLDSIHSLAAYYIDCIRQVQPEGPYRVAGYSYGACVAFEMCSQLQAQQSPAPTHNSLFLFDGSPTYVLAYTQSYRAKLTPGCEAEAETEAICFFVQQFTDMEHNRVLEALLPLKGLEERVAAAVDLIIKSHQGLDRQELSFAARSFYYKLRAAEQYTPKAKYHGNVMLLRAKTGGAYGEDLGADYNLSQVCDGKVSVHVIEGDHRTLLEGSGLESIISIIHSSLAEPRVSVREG

Regarding `COC(=O)NC(=S)Nc1ccccc1NC(=S)NC(=O)OC`, the result in assay [1], in assay [2], in assay [3], in [4], in [5] and in assay [6] was inactive. The call in assay [7], in assay [8], in assay [9], in assay [10], in assay [11] and in assay [12] was inactive. In addition, the molecule was called inactive in assay [14], in assay [15], in [16] and in [17]. The half-maximal activity concentration (AC50) in assay [13] is 39.2 µM (active).

On to `Cc1nc(N(C)C)nc(OC(=O)N(C)C)c1C`, for which the result in assay [1], in [2], in assay [3], in assay [4], in assay [5] and in assay [6] was inactive. The molecule was called inactive in assay [18], in assay [7], in assay [8], in assay [9], in [10] and in assay [12]. Also, the result in [14], in assay [15] and in assay [16] was inactive. In addition, the concentration at half-maximal activity (AC50) in [13] is 34.3 µM (active).

Consider `CC1(C)C(C=C(Cl)Cl)C1C(=O)OC(C#N)c1cccc(Oc2ccccc2)c1` (stereo not given), for which the molecule was classed as inactive in assay [1], in assay [2], in [3], in assay [4], in assay [5] and in [6]. The molecule was classed as inactive in assay [18], in [7], in assay [8], in assay [10], in assay [11] and in assay [12]. The molecule was called inactive in assay [14], in assay [15], in [16] and in assay [17]. Moreover, in assay [13], the concentration at half-maximal activity (AC50) is 28.8 µM (active).
